Rows were chosen to be rich in hits. Some 7.3% of all compounds tested hit in one or more screens of this group.
Vaccinia Venus = inhibitors of vaccinia virus (Venus reporter); AID 720580; 330,000 compounds, 0.46% hits; Vaccinia virus Venus reporter expression, fluorescence; Potency, µM (top dose mostly 36.5 µM), without a hit: top-dose activity change, negative = inhibition, actives largely listed as inhibitors; calls by dose curve; tested in A549 cells; note: potency is the fitted concentration of half-maximal effect; nearly all actives have a fitted effect of over 30% in size
Vaccinia mCherry = inhibitors of vaccinia virus infection (mCherry reporter signal); AID 720579; Potency, µM (top dose mostly 36.5 µM), inactives show at the highest dose activity change, negative = inhibition, hits mostly inhibitors; Vaccinia virus mCherry reporter infection, fluorescence; 310,000 compounds, 0.63% hits; calls by dose curve; tested in A549 cells; note: potency is the fitted concentration of half-maximal effect; nearly all actives have a fitted effect of over 35% in size
FMDV antiviral = antivirals against foot and mouth disease virus; 410,000 compounds, 1.2% hits; Potency, µM (titrated, usually from 57.9 µM), for the others: at the highest dose activity change, negative = inhibition, hits mostly inhibitors; FMDV antiviral cell-based qHTS; AID 1159524; calls by dose curve; tested in HEK293T cells; note: read-out not given here; potency is the fitted concentration of half-maximal effect; nearly all actives have a fitted effect of over 45% in size
HCMV antiviral = inhibitors of human cytomegalovirus; HFF cells, HCMV-luciferase reporter, 72 h; active compounds read low; activity change, negative = inhibition, % at 57.5 µM; 410,000 compounds, 4.5% hits; AID 1259415; in the data active = activity change below about -60%; inconclusive = no clear call, values can overlap the other calls; inactive = above about -39%
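Two-dose cell screen: HFF monolayers treated with compounds and infected with luciferase-expressing HCMV at 1 PFU/cell, 72 h at 37C, then lysed for luciferase measurement.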
HCV inhibitor = inhibitors of hepatitis C virus infection; Huh7.5.1 HCVcc-Cre infection, luciferase reporter, 44 h; Potency, µM (titrated, usually from 41.8 µM), inactives show at the highest dose activity change, negative = inhibition, usual class: inhibitors; 340,000 compounds, 3.4% hits; active = well fitted inhibition curve with a large enough effect; inconclusive = small, poorly fitted or top-dose-only effect, or another doubt; inactive = no such curve, though single readings can be large or run the other way; note: potency is the fitted concentration of half-maximal effect
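Luciferase read-out (15 sec integration) after a 15 min room-temperature substrate step quantifies HCVcc-Cre infection. Cells, 1,000 per well, had compound added 4 h post-plating, then virus at ~0.5 moi, and were cultured 44 h.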
* marks the source's active call; other numbers are inactive results; i = inactive; ? = inconclusive; . = not tested or not shown; + = active, no number; ! = a repeat was not active; [ ] = another dose, or the depositor's remark. % is set by controls: 0 for no effect and ±100 for the full control effect.

SMILES | Vaccinia Venus | Vaccinia mCherry | FMDV antiviral | HCMV antiviral | HCV inhibitor
CC(c1ccccc1)C1C(C#N)=C(N)OC2=C1C(=O)CC(C)(C)C2 (stereo unspecified) | . | . | -8% | -65* | 5%
CC1(C(=O)Nc2ccc(Cl)c(Cl)c2)CCN1C(=O)C1CCCCC1 (stereo unspecified) | -21% | 0% | -14% | -17 | .
CCC1(c2ccc(Cl)cc2)NC(=O)N(Cc2ccc(C(=O)OC)cc2)C1=O (stereo unspecified) | -7% | i | ? | ? | 10µM*
CCOC(=O)Cn1c(=O)oc2cc(S(=O)(=O)N3CCC(C(=O)OCC)CC3)ccc21 | -5% | 1% | -19% | 2 | .
COCCNC(=O)c1cc2oc3ccccc3c2n1C | . | . | 0% | 42 | 13µM*
O=C1/C(=C/c2ccccc2)SC(=S)N1CCCC(=O)N1CCCCC1CCO (stereo unspecified) | . | . | ? | -101* | ?
Cc1cccc(-n2c(C)nc3c(cnn3-c3ccc(F)cc3)c2=O)c1 | ? | ? | -25% | ? | 6.3µM*
COc1ccc(-c2onc(C)c2C)cc1S(=O)(=O)NCC(C)c1ccccc1 (stereo unspecified) | -28% | i | -2% | -26 | .
Cc1ccc(C2c3c(-c4ccccc4O)n[nH]c3C(=O)N2CCc2ccccc2)cc1 (stereo unspecified) | -9%[7.34 µM] | -9%[7.34 µM] | -16% | -94* | .
O=C(c1ccc(CSc2nc3ccncc3[nH]2)cc1)N1CCCCC1 | -11% | -5% | -14% | 10 | 1%[8.37 µM]
CCCC(=O)NC(c1ccco1)c1cc(Cl)c2cccnc2c1O (stereo unspecified) | ? | ? | -4% | -98* | 11µM*
CCCN1CNc2c(c(=O)[nH]c(=S)n2CCc2cc(OC)ccc2OC)C1 | -6% | -11% | . | . | .
CON(C)C(=O)/C=C/[C@H](CC1CCCC1)NC(=O)C(F)(F)F | . | . | . | -10 | .
COCCCNC(=O)c1ccc(Cn2c(=O)c3ccccc3n(Cc3ccccc3C)c2=O)cc1 | ? | ? | -3% | -96*! | ?
O=C(Nc1ccccc1C(=O)N1CCCC1)c1ccc(Cl)c([N+](=O)[O-])c1 | 5% | -12% | 2% | 24 | 8%
Oc1ccc(C[C@H]2CNCCN2CCCCC2CCCCC2)cc1 | 11µM* | ? | -27% | ? | ?
CCOC(=O)c1c(C)[nH]c(C(=O)N/N=C/c2cc([N+](=O)[O-])ccc2O)c1C | -9% | i | -12% | 4 | 11µM*
c1ccc(-c2nc(NC3CC3)nc(-n3ccnc3)n2)cc1 | . | . | -13% | 3 | 2.5µM*
CCN(c1ccccc1)S(=O)(=O)c1cccc(C(=O)NCC(c2ccc(OC)cc2)N2CCCCC2)c1 (stereo unspecified) | -29% | -10% | -11% | -19 | .
CCC(OC(=O)c1ccc(S(C)(=O)=O)c([N+](=O)[O-])c1)C(=O)NC1C2CC3CC(C2)CC1C3 (stereo unspecified) | . | . | 40µM* | -95* | .
N#C/C(=C\c1ccccc1[N+](=O)[O-])C(=O)NC1CCCCC1 | 5% | -12% | 35µM* | 83 | -6%
CN(C)C(=O)COC(=O)/C=C/c1cn(-c2ccccc2)nc1-c1cccs1 | -10% | -18% | 0% | -14 | -19%
CCOc1cc(/C=C2\C(=O)ON=C2c2ccccc2)cc(Br)c1O | 61% | 5% | 11µM* | -22 | -17%
Cc1ccc(Cc2cnc(NC(=O)c3ccc4c(c3)CC(c3ccccc3)OC4=O)s2)cc1 (stereo unspecified) | -20% | -27% | 0% | -2 | .
O=C(Oc1ccc(Cl)c2cccnc12)c1cccnc1 | ? | ? | -28% | 58 | ?
SMILES | Vaccinia Venus | Vaccinia mCherry | FMDV antiviral | HCMV antiviral | HCV inhibitor
O=S(=O)(c1cccs1)N1CCN(c2ccc(O)cc2)CC1 | -21% | 4µM* | -4% | ? | ?
Nc1nonc1-n1nnc(C(=O)N/N=C/c2cccc(Cl)c2)c1-c1cccs1 | -19% | -6% | -6% | + | -5%
CN(C)c1ccc(-n2cccc2/C=C/[N+](=O)[O-])cc1 | -22% | -18% | ? | 81 | 10µM*
O=C(c1ccc([N+](=O)[O-])s1)N1CCCc2ccccc21 | ? | 10µM* | -18% | ? | ?
CCN1C(=O)[C@H]2[C@@H](c3ccc(-c4ccc5c(c4)OCO5)c(OC)c3)N[C@@](C)(C(=O)OC)[C@H]2C1=O | -11% | i | -19% | -28 | 3.2µM*
COc1ccccc1CCc1nc2ccccc2n1C1CCN(C(=O)c2cn3ccsc3n2)CC1 | -3% | -11% | 8% | . | .
Cc1ccc(S(=O)(=O)N2[C@H](c3cccc(Cl)c3)CC(=O)[C@@H]3CN(S(=O)(=O)c4ccccc4C)[C@H](c4ccc(Cl)cc4)C[C@@H]32)cc1 | -26% | -18% | ? | -83* | .
C=CCN(c1ccccc1)S(=O)(=O)c1cccc(C(=O)Nc2ccncc2)c1 | -16% | -6% | 22µM* | -75* | ?
COc1ccc(OC)c(Nc2nc(-c3ccccc3O)nc3ccccc23)c1 | 7% | -18% | -11% | -26 | ?
CSc1ccc(/C=C/C(=O)c2c(O)cc(C)oc2=O)cc1 | 34% | 17% | -30% | -80* | 9%
Cc1nc(/N=C(\N)NC(=O)c2ccccc2)nc2ccccc12 | -4% | i | 40% | 41 | ?
COc1ccc2cc3c(N)nn(C(=O)c4ccccc4Cl)c3nc2c1 | -18% | -28% | ? | -70* | ?
Cc1ccc(-n2nc3c(=O)n(C(C)C(=O)NCCC4=CCCCC4)nc(C)c3c2C)cc1 (stereo unspecified) | . | . | 14µM* | -61* | 10µM*
NC(=O)CSc1nnc(-c2ccccn2)n1Cc1ccco1 | -3% | -11% | -7% | 17 | 5%
CCCC[n+]1ccn(C2=C([O-])c3ccccc3C(=O)/C2=N\S(=O)(=O)c2ccccc2)c1 | ? | ? | 22µM* | ? | 11µM*
C/C(CCc1ccccc1)=N\NC(=O)COc1ccccc1C | -4% | i | -1% | 26 | ?
CCOc1ccccc1NC(=O)Cn1ncc2c([nH]c3ccccc32)c1=O | -10% | -4% | -15% | 20 | .
CC(C)(C)S(=O)(=O)c1nc2ccccc2s1 | . | . | -8% | 30 | 20%
CCN(CC)CC(O)CN(c1ccccc1)S(=O)(=O)c1ccc2ccccc2c1 (stereo unspecified) | -28% | ? | -3% | -67* | 7%
Cc1nc(N2CCCCC2)sc1C(=O)c1cccc([N+](=O)[O-])c1 | -21% | -26% | -13% | -73* | ?
COc1cc(CN2CCCC(n3cc(C(=O)N4CCCCC4)nn3)C2)cc2c1OCO2 (stereo unspecified) | -4% | 0% | -7% | . | .
COc1ccc(NC(=O)/C=C/c2c(Cl)nc3ccccn23)cc1 | . | . | -3% | -62* | ?

Assay outcomes (PubChem BioAssay)
